Reference: PubChem BioAssay
Calls of active or inactive are those of the source.

Tests used:
[1] = test system: Human papillomavirus type 1a protein E7 (residues 44-93); assay: HPV1a E7 fragment binders on microarrays, primary screen, biochemical, small-molecule microarray, residues 44-93, 635 nm fluorescence (AID 1108); conditions: small-molecule microarray binding, fluorescence 635 nm; higher = more signal;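 further: E7 fragment applied at 1 µg/mL in TBST for 1 h at 4 C; score combines spot fluorescence with its signal to noise ratio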
[2] = modulators of HCV replicon luciferase signal, primary screen, HCV replication inhibitor project, Huh7 cells, luciferase reporter (AID 1109); conditions: 48 h, higher = more signal;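 further: huh7 hepatoma cells harbouring a luciferase neomycin HCV replicon reporter; luciferase luminescence as measure of HCV replicon replication; test concentration not given here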
[3] = biological target: Left-right determination factor 2 (Homo sapiens) (UniProt O00292); assay: LEFTY2 binders on small-molecule microarrays, primary screen, biochemical, small-molecule microarray, 635 nm fluorescence scan (AID 1110); conditions: LEFTY2 binding, higher = more signal
[4] = biological target: Calmodulin-1 (Homo sapiens) (UniProt P0DP23); assay: CALM1 binders on microarrays, EGTA buffer, profiling panel, biochemical, small-molecule microarray, Cy5-labelled CALM1 (AID 1111); conditions: Cy5-CALM1 binding fluorescence, higher = more signal;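 further: labelled calmodulin applied in Tris saline Tween buffer holding calcium plus EGTA and DTT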
[5] = biological target: Calmodulin-1 (Homo sapiens) (UniProt P0DP23); assay: calcium-bound CALM1 binders on microarrays, profiling panel, artefact control for SMM control-protein annotation, biochemical, small-molecule microarray, Cy5-labelled CALM1, plus calcium (AID 1112); conditions: Cy5-CALM1 binding fluorescence, higher = more signal;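 further: score merges spot fluorescence with signal to noise from triplicate slides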
[6] = small-molecule microarray binders of probe aWnt5a, primary screen, biochemical, biotinylated probe, 635/667 nm fluorescence (AID 1113); conditions: higher = more signal;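 further: score merges 667 nm fluorescence intensity with signal-to-noise per printed feature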
[7] = small-molecule microarray binders of probe aShh, primary screen, biochemical, biotinylated probe, 635/667 nm fluorescence (AID 1114); conditions: higher = more signal;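 further: probe is biotin-labelled aShh protein from a stem cell growth factor screen; measures binding of labelled protein to compounds printed on the slide; score merges feature fluorescence at 667 nm with signal-to-noise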
[8] = small-molecule microarray binders of probe aNog, primary screen, biochemical, biotinylated probe, 635/667 nm fluorescence (AID 1115); conditions: higher = more signal;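 further: probe is biotinylated aNog protein used at 0.15 µg/mL for 1 h at 4 C; z-score combines 667 nm fluorescence of each spot with its signal to noise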
[9] = biological target: Torsin-1A-interacting protein 1 (Homo sapiens) (UniProt Q5JTV8); assay: LAP1 binders from COS7 cell lysate, primary screen, small-molecule microarray, 635/667 nm fluorescence (AID 1116); conditions: COS7-hLAP1 lysate binding, 635 nm fluorescence, higher = more signal
[10] = biological target: Alpha-bungarotoxin (Bungarus multicinctus) (UniProt P60615); assay: alpha-bungarotoxin binders on microarray, profiling panel, artefact control for SMM control protein annotation, biochemical, small-molecule microarray, Alexa647 label, 635/667 nm fluorescence (AID 1117); conditions: alpha-BTX-A647 binding fluorescence, higher = more signal
[11] = biological target: Albumin (Bos taurus) (UniProt P02769); assay: bovine serum albumin binders on microarray, profiling panel, artefact control for SMM control protein annotation, biochemical, small-molecule microarray, Alexa647 label, 635/667 nm fluorescence (AID 1118); conditions: BSA-A647 binding, fluorescence 635 nm, higher = more signal;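 further: score merges 667 nm emission intensity and signal-to-noise per printed compound spot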
[12] = small-molecule microarray binders of probe aXIP, primary screen, biochemical, NeuroSMM set, 635/667 nm fluorescence (AID 1119); conditions: higher = more signal, called active from +8 up or from −8 down;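 further: probe is the protein aXip251-270 applied at 1 µg/mL to compound-printed slides; binding of probe to printed compounds measured as 667 nm fluorescence plus signal to noise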
[13] = small-molecule binders of probe aNOTCH3, primary screen, biochemical, small-molecule microarray, 635/667 nm fluorescence (AID 1120); conditions: higher = more signal;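 further: probe is a biotin-tagged antibody raised against NOTCH3 rather than NOTCH3 protein; score merges spot fluorescence near 667 nm with spot signal to noise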
[14] = small-molecule binders of probe aNOTCH2, primary screen, biochemical, small-molecule microarray, 635/667 nm fluorescence (AID 1121); conditions: higher = more signal;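 further: score merges feature fluorescence read at 667 nm with its signal to noise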
[15] = biological target: Carbonic anhydrase 2 (Homo sapiens) (UniProt P00918); assay: CAII small-molecule binders, profiling panel, biochemical, small-molecule microarray, Alexa647-labelled CAII (AID 1122); conditions: CAII-A647 binding fluorescence, higher = more signal
[16] = COS7 lysate on small-molecule microarray, probe aHis, 635 nm (AID 1123); conditions: COS7 cell lysate, fluorescence, higher = more signal;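 further: z-score combines 667nm fluorescence intensity with signal-to-noise per printed compound spot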
[17] = compound binding in COS7 lysate, probe aLAP1, primary screen, cell lysate, small-molecule microarray (AID 1124); conditions: probe aLAP1, fluorescence, higher = more signal;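 further: lysate comes from COS7 cells expressing LAP1 and is applied at 0.3 µg/mL; score merges spot fluorescence near 667 nm with signal-to-noise over triplicate slides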
[18] = test system: Sam68 (KHDRBS1); assay: Sam68 small-molecule binders, primary screen, biochemical, small-molecule microarray, 635 nm fluorescence (AID 1125); conditions: small-molecule microarray binding, higher = more signal;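 further: score merges 667 nm channel intensity with signal to noise over triplicate slides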
[19] = test system: Chordin-like protein 2 (CHRDL2); assay: CHRDL2 small-molecule binders, primary screen, biochemical, small-molecule microarray, 635 nm fluorescence (AID 1126); conditions: small-molecule microarray binding, fluorescence 635 nm; higher = more signal;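 further: printed compound slides probed with Chrdl2 protein at 4 µg/mL for 1 h at 4 C; score merges 667 nm emission intensity with signal to noise over three replicate slides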
[20] = biological target: Concanavalin-A (Canavalia ensiformis) (UniProt P02866); assay: ConA small-molecule binders, primary screen, artefact control for SMM control protein annotation, biochemical, small-molecule microarray, Alexa647 label, 635 nm (AID 1127); conditions: ConA-A647 binding fluorescence, higher = more signal;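 further: z combines 667 nm emission intensity with signal-to-noise across three replicate slides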
Sequence of Concanavalin-A (Canavalia ensiformis) (P02866 whole entry, looked up): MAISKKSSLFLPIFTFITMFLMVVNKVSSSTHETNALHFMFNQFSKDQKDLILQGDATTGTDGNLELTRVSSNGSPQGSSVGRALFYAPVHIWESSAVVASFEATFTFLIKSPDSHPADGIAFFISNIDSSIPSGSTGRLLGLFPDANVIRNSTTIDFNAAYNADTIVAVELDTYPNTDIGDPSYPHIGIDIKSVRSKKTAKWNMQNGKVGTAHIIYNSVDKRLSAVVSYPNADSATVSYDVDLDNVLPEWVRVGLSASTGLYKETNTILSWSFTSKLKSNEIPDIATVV

Sequence of Torsin-1A-interacting protein 1 (Homo sapiens) (Q5JTV8 whole entry, looked up): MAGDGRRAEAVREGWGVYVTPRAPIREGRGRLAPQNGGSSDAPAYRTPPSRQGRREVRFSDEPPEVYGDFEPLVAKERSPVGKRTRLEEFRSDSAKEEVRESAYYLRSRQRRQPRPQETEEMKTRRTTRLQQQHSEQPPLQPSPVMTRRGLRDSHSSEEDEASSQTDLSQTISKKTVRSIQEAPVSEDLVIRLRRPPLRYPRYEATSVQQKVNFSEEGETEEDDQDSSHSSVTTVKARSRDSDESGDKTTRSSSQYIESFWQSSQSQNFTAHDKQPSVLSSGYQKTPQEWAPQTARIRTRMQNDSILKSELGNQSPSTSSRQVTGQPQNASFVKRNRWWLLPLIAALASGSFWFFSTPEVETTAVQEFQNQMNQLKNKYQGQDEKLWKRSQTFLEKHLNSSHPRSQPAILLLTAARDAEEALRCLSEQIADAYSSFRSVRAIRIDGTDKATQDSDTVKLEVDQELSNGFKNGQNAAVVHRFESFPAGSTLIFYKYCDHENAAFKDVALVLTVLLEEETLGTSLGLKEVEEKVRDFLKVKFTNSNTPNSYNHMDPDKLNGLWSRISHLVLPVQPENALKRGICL
Sequence of Left-right determination factor 2 (Homo sapiens) (O00292 whole entry, looked up): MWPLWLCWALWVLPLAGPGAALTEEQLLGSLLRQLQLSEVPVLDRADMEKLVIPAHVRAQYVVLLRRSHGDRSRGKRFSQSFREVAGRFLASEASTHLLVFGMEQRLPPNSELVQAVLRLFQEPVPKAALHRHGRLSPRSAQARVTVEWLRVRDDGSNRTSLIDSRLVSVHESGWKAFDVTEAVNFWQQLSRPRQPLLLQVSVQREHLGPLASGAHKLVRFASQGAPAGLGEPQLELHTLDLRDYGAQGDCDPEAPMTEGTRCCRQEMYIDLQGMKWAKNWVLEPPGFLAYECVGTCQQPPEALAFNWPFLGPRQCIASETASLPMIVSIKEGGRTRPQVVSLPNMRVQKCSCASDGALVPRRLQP
Sequence of Albumin (Bos taurus) (P02769 whole entry, looked up): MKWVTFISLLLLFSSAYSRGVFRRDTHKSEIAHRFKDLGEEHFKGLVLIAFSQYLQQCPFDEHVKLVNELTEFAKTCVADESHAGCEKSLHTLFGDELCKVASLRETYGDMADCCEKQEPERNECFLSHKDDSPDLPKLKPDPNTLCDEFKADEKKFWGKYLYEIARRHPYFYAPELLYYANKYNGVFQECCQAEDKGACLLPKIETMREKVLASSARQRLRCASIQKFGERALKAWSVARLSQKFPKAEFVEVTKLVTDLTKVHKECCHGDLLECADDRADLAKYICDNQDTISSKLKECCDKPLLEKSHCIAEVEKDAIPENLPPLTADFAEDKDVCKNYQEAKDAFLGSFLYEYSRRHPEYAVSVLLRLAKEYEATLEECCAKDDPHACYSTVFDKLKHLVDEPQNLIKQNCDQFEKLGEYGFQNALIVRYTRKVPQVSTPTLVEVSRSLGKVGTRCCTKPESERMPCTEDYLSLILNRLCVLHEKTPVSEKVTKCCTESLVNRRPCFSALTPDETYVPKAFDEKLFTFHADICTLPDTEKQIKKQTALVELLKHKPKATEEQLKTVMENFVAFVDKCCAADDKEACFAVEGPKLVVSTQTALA
Sequence of Alpha-bungarotoxin (Bungarus multicinctus) (P60615 whole entry, looked up): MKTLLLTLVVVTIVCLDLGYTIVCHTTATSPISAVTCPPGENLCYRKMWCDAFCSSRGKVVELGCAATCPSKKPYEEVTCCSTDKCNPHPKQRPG

Row | SMILES | composite z-score [1] | z-score [2] | composite z-score [3] | composite z-score [4] | composite z-score [5] | composite z-score [6] | composite z-score [7] | composite z-score [8] | composite z-score [9] | composite z-score [10] | composite z-score [11] | composite Z-score [12] | composite z-score [13] | composite z-score [14] | composite z-score [15] | composite z-score [16] | composite z-score [17] | composite z-score [18] | composite z-score [19] | composite z-score [20]
1 | CCCCc1nc2c(c3c1C[C@H](C)OC3)CN(CCOc1ccccc1)CC2 | 0.348 | -0.659 | 0.814 | -0.407 | -0.7 | -0.0738 | -0.0977 | -0.304 | 0.56 | 0.672 | 0.674 | 0.202 (inactive) | 0.058 | -0.11 | 0.221 | 0.686 | 0.135 | 1.06 | 0.726 | 0.975
2 | O=c1n(Cc2cc3c(cc2Cl)OCO3)c(=O)n2n1CC[C@@H]1C(=NOC[C@@H](O)COCc3ccco3)[C@H]3O[C@H]3[C@@H](O)[C@@H]12 | 0.77 | -0.76 | 0.436 | -0.25 | -0.535 | -0.0556 | -0.0709 | -0.0544 | 0.469 | 0.423 | -0.0922 | -0.263 (inactive) | -0.0841 | -0.0974 | 0.351 | -0.0175 | 0.0735 | 0.175 | 0.57 | 0.392
3 | CCOC(=O)[C@H](Cc1ccccc1)NC(=O)CCC1CC(OC(=O)NCCc2ccc(F)cc2)CC2(CCCC(COC(=O)NCCc3ccc(Cl)cc3)O2)O1 (stereo not given in full) | 1.33 | -0.226 | 0.546 | 1.28 | 0.198 | -0.158 | -0.0977 | 0.232 | 0.949 | 0.49 | 0.755 | 0.118 (inactive) | 0.0179 | -0.101 | 0.283 | 1.12 | 0.416 | 1.23 | 0.38 | 1.03
4 | CO[C@@H]1COC(=O)[C@@H](C)NC(=O)CC=C[C@@H](C)[C@H](NS(=O)(=O)c2ccc(C)cc2)COC(=O)[C@H](C)NC(=O)CC=C[C@H]1C | -0.0926 | 0.0975 | 0.765 | -1.74 | -1.94 | -0.0045 | -0.0709 | -0.433 | 0.392 | -0.744 | -1.05 | 1.05 (inactive) | -0.0647 | -0.184 | -0.333 | -0.634 | -0.192 | 0.643 | 1.16 | -1.05
